High-throughput results: PubChem, National Center for Advancing Translational Sciences (NCATS)
HT1080NT lethal – kills 2HG-producing HT-1080-NT fibrosarcoma cells. HT-1080-NT fibrosarcoma viability, CellTiter-Glo ATP luminescence, 48 h. Potency, µM (series often up to 46.1 µM), most hits filed as cytotoxic. 360,000 compounds, 1.6% hits. AID 686970;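 also: NT is the 2HG producing partner of a matched IDH1 knockdown line; nearly all actives have a fitted effect of over 55% in size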
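Viability by CellTiter-Glo luminescence after 48 h compound exposure at 37C of HT-1080-NT cells (750/well, RPMI, 5% FBS). % activity scaled between DMSO wells and medium-only wells, then curve-fitted and categorized by curve class.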
DT40 TDP1 no CPT – qHTS for Inhibitors of human tyrosyl-DNA phosphodiesterase 1 (TDP1): qHTS in cells in absence of CPT; 420,000 compounds, 15% hits; Potency, µM (top dose mostly 46.2 µM), most hits filed as inhibitors; DT40 Tdp1-/- hTDP1 cells, no CPT, ATP luminescence, 48 h; AID 686978, 2013; also: nearly all actives have a fitted effect of over 55% in size
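Readout: luminescence from CellTiter-Glo after 30 min in the dark at RT. Cells: DT40 Tdp1-/- with stable hTDP1, 400/well. Exposure: compounds alone, ≥48 hr, 37 °C.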
IL-1B inflam inh – inhibitors of inflammasome signaling (IL-1 beta secretion); THP-1 LPS/ATP IL-1B secretion, AlphaLISA, 16 h; stronger effect = lower value; activity change, % at 57.5 µM; 360,000 compounds, 4.7% hits; AID 743279; in the data active = activity change below about -50%; inconclusive = mostly about -30% to -49%
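THP-1 cells pretreated 1 hr with compounds (up to 57.5 uM final), then stimulated with LPS (250 ng/mL final) plus ATP (1.25 mM final); secreted IL-1B measured by AlphaLISA after 16 hr, decreased signal indicating inhibition.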
TDP1 cell CPT – DT40-hTDP1 cell growth loss with CPT. chicken DT40 Tdp1-/-;hTDP1 cells + 20 nM CPT, ATP luminescence, 48 h. AID 686979. Potency, µM (doses to about 46.2 µM), usual class: inhibitors. 420,000 compounds, 12% hits; also: nearly all actives have a fitted effect of over 55% in size
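Chicken DT40 Tdp1-/- cells stably complemented with human TDP1 were seeded at 400 cells/well in medium containing 20 nM camptothecin, exposed to pin-transferred compounds, and grown at 37 °C for at least 48 hr. Viability was read as ATP luminescence.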
HT1080 IDH1KD tx – kills HT-1080 cells with IDH1 knockdown; Potency, µM (highest dose often 46.1 µM), hits mostly cytotoxic; 360,000 compounds, 2% hits; AID 686971; HT-1080 IDH1 knockdown viability, ATP luminescence, 48 h
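Cytotoxicity counter-line: IDH1KD HT-1080, 48 h, CellTiter-Glo. Curves classed by r2, magnitude and activity.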
Large screens that a line does not name were inactive. In the library only some 19% were active in any assay of this set; here they are far more common. Unless noted, calls follow the shape of the dose curve; as a rule, active = well fitted curve in the direction sought with a large enough effect; inconclusive = small, poorly fitted or top-dose-only effect, or another doubt; inactive = no such curve, though single readings can be large; an effect the other way counts as inactive or inconclusive.

CC(=O)N1CCCC(c2cc(C(=O)Nc3ccccc3)no2)C1 (centres undefined)	DT40 TDP1 no CPT inconclusive
Cc1ccc(S(=O)(=O)N2CCCCC2)c2nsnc12	none
CN(C)CCNc1oc(-c2ccccc2Cl)nc1S(=O)(=O)c1ccccc1	none
Cc1ccc(-c2nnc(N3CC(C)OC(C)C3)c3ccccc23)cc1 (centres undefined)	DT40 TDP1 no CPT 16µM, IL-1B inflam inh -75, TDP1 cell CPT 29µM
CCOc1cc(N2CCOCC2)c(OCC)cc1NC(=O)CCC1CCCC1	DT40 TDP1 no CPT 18µM, TDP1 cell CPT 16µM
C=CCc1c(C)nc(SC)nc1Nc1ccc(C)cc1	DT40 TDP1 no CPT 20.6µM, TDP1 cell CPT 9.2µM
O=C(Nc1ccc2oc(-c3ccccc3)nc2c1)c1cccnc1	none
CCCOC(=O)N[C@@H]1C(=O)N2C(C(=O)OCCC)=C(C)CS[C@H]12	HT1080NT lethal inconclusive, DT40 TDP1 no CPT inconclusive
CC(=O)N1N=C(c2ccc(Br)cc2)CC1c1ccc(Br)cc1 (centres undefined)	none
c1cc2c3c(cccc3c1)NC1(CCCCC1)N2	DT40 TDP1 no CPT 18µM, TDP1 cell CPT 18µM
CCn1c(SCc2nc(-c3cccs3)no2)nnc1-c1c[nH]c2ccccc12	DT40 TDP1 no CPT 23µM, TDP1 cell CPT inconclusive, HT1080 IDH1KD tx inconclusive
COc1ccc(C(=O)Nc2ccccc2)cc1S(=O)(=O)Nc1ccc(Br)cc1	none (no result: HT1080NT lethal, IL-1B inflam inh, HT1080 IDH1KD tx)
COc1ccc(C2C=C(c3ccccc3)Nc3nc(NC(=O)/C=C/c4ccccc4OC)nn32)cc1 (centres undefined)	DT40 TDP1 no CPT 2.6µM, TDP1 cell CPT 5.8µM (no result: HT1080NT lethal, IL-1B inflam inh, HT1080 IDH1KD tx)
Cc1ccc(C(=O)Nc2ccc3oc(-c4ccc(C(C)(C)C)cc4)nc3c2)cc1	DT40 TDP1 no CPT 8.2µM, TDP1 cell CPT inconclusive (no result: HT1080NT lethal, IL-1B inflam inh, HT1080 IDH1KD tx)
NC(=O)N/N=C/c1cc(Br)ccc1OC(=O)c1ccccc1	none
Cc1[nH]n(-c2ccccc2)c(=O)c1/C=N/Nc1nncc(-c2ccccc2)n1	HT1080NT lethal 1.26µM, DT40 TDP1 no CPT 1.03µM, TDP1 cell CPT 1.03µM, HT1080 IDH1KD tx 0.794µM
CCC1CCCCN1CCCNC(=O)Cn1c(=O)c2cccn2c2cccnc21 (centres undefined)	none
CN(CC(=O)Nc1ccc(F)c(F)c1F)C(=O)/C=C/c1ccco1	none
CC(C)c1cc(N2CCN(C(=O)c3ccco3)CC2)n2c(nc3ccccc32)c1C#N	DT40 TDP1 no CPT 20.6µM, TDP1 cell CPT 14.6µM
COc1ccc2nc(NC(=O)C3CCN(S(=O)(=O)c4cccnc4)CC3)sc2c1	DT40 TDP1 no CPT 14.6µM, TDP1 cell CPT 11.6µM
CC(=O)Nc1cccc(Oc2nc(NCCN(C)C)nc3ccsc23)c1	none
CCCCCCOc1ccc(NC(=O)CC2C(=O)N(CC)C(=S)N2Cc2ccco2)cc1 (centres undefined)	DT40 TDP1 no CPT inconclusive, IL-1B inflam inh -101, TDP1 cell CPT inconclusive, HT1080 IDH1KD tx inconclusive
CC(C)(C)c1ccc(NC(=O)c2c(F)cccc2Cl)cc1	DT40 TDP1 no CPT 3.3µM, TDP1 cell CPT 10µM
COc1ccc(NC(=O)/C=C/c2cc(OC)c(OC)c(OC)c2)cn1	none
CCc1nnc(NC(=O)C(C)Sc2ccccc2)s1 (centres undefined)	none
COc1cc(NC(=O)C2(C)CCCN(C(C)C)C2)cc(OC)c1OC (centres undefined)	none
O=C1CSc2ccc(S(=O)(=O)CCC(=O)NC3CCCCC3)cc2N1	DT40 TDP1 no CPT inconclusive
O=S(=O)(c1ccc(-c2csc(=Nc3ccccc3)n2CCCN2CCOCC2)cc1)N1CCOCC1	DT40 TDP1 no CPT inconclusive, IL-1B inflam inh -61, TDP1 cell CPT inconclusive
CCCn1c(C)cc(/C=C(\C#N)C(=O)OCC(=O)Nc2ccc(OC)c(Cl)c2)c1C	DT40 TDP1 no CPT 12µM
Cc1noc(C)c1COC(=O)c1csc2c1CCC(C)C2 (centres undefined)	none
CN(C)c1ccc(CN(C(=O)C2COc3ccccc3O2)C2CCS(=O)(=O)C2)cc1 (centres undefined)	TDP1 cell CPT inconclusive
COc1ccc2cc(-c3[nH]ncc3CN3CCCC3c3nonc3C)ccc2c1 (centres undefined)	DT40 TDP1 no CPT 23µM, TDP1 cell CPT inconclusive, HT1080 IDH1KD tx inconclusive
CN(C)c1ccc(-c2ccnc3c2CC(C)(C(=O)Nc2ccc(Cl)c(C(F)(F)F)c2)O3)cc1 (centres undefined)	HT1080NT lethal inconclusive, DT40 TDP1 no CPT 5.2µM, TDP1 cell CPT inconclusive, HT1080 IDH1KD tx inconclusive
O=C(N/N=C\C=C\c1ccco1)C1COc2ccccc2O1 (centres undefined)	HT1080NT lethal inconclusive, DT40 TDP1 no CPT 10µM, TDP1 cell CPT 2.6µM, HT1080 IDH1KD tx inconclusive
COc1ccccc1N(C)S(=O)(=O)c1ccc(Cl)c(C(=O)NCc2cccnc2)c1	DT40 TDP1 no CPT inconclusive, TDP1 cell CPT inconclusive
COc1cccc(NC(=O)c2cccc(N3C(=O)C4C5C=CC(C5)C4C3=O)c2)c1 (centres undefined)	DT40 TDP1 no CPT inconclusive, TDP1 cell CPT inconclusive
c1cc2c3c(cccc3c1)NC1(CCCCCC1)N2	DT40 TDP1 no CPT 12µM, TDP1 cell CPT inconclusive
O=C(N/N=C/c1ccc(N2CCOCC2)cc1)c1ccccc1OCCOc1ccccc1	DT40 TDP1 no CPT inconclusive, IL-1B inflam inh -65, TDP1 cell CPT 16µM, HT1080 IDH1KD tx inconclusive
CCN(Cc1nc2cc(Cl)ccc2c(=O)[nH]1)C(=O)CN1C(=O)NC2(CCCCC2C)C1=O (centres undefined)	none
COc1c(Cl)cc(Cl)cc1C(=O)Nc1ccc(NC(=O)c2cccs2)cc1	HT1080NT lethal inconclusive, DT40 TDP1 no CPT 16.4µM, TDP1 cell CPT inconclusive
Cc1cc2c(cc1C)NC(c1c(C)n(C)n(-c3ccccc3)c1=O)C1=C(CC(C)(C)CC1=O)N2 (centres undefined)	DT40 TDP1 no CPT inconclusive, IL-1B inflam inh inconclusive, TDP1 cell CPT 16µM
